Assay [1] deals with T1, Ephrin type-B receptor 1 (Homo sapiens) (UniProt P54762).
T1 sequence (whole entry): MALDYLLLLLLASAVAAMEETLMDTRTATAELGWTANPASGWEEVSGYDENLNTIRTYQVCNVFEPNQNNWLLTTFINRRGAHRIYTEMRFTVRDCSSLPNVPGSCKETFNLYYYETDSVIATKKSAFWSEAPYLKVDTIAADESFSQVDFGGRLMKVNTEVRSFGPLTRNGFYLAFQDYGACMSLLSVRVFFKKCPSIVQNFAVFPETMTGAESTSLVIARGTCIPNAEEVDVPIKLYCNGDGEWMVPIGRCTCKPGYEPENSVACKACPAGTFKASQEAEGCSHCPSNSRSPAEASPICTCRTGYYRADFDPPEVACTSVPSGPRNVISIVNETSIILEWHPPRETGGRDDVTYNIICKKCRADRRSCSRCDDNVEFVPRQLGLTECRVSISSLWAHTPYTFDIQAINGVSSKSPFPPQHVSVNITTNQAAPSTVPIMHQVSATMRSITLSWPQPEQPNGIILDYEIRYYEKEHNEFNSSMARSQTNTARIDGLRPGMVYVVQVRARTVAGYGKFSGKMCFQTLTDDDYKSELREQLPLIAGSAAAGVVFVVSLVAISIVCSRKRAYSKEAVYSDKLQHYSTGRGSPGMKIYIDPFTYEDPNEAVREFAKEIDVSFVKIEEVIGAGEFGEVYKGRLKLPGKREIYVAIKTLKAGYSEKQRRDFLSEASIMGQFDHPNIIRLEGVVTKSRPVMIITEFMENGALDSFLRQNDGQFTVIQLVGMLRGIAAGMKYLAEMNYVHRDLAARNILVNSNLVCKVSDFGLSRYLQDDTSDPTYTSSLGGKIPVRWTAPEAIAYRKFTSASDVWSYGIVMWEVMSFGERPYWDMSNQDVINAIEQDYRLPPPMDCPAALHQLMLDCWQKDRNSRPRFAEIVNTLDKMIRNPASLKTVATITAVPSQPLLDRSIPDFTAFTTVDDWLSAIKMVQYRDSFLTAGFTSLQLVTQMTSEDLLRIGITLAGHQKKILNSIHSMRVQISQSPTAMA
The conditions noted are these: at 10 µM.

The target in assay [2] is T2, Ephrin type-B receptor 3 (Homo sapiens) (UniProt P54753).
T2 sequence (whole entry): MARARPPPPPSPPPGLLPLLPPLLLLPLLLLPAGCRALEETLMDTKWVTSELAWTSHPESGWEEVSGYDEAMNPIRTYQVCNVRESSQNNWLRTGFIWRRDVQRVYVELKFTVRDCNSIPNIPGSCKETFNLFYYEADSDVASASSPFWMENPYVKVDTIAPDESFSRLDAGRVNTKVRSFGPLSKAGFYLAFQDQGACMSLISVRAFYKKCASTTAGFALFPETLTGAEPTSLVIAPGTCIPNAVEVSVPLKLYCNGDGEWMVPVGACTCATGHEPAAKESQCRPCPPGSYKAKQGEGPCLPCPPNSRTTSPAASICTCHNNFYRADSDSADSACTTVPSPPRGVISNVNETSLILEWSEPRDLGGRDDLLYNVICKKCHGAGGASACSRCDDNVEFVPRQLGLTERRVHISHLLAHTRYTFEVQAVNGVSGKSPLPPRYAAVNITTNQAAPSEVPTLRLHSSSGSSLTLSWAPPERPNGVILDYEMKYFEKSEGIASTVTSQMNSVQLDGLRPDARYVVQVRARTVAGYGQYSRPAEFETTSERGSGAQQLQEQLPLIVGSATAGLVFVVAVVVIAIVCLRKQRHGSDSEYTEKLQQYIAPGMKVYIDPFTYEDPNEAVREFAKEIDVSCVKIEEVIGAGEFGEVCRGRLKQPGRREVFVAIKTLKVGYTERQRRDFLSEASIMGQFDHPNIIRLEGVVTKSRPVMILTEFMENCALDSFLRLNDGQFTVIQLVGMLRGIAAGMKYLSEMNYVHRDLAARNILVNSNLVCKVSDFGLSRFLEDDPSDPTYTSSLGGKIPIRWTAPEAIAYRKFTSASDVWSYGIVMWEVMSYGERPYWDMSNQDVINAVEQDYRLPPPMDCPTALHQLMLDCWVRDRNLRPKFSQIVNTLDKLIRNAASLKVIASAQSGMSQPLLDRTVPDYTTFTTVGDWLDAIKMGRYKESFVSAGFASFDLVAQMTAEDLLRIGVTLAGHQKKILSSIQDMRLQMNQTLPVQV
The conditions noted are these: at 1 µM.

The target in assay [3] is T2, Ephrin type-B receptor 3 (Homo sapiens). The conditions noted are these: at 10 µM.
Assay [4] concerns the target T3, Ephrin type-B receptor 4 (Homo sapiens) (UniProt P54760).
T3 sequence (whole entry): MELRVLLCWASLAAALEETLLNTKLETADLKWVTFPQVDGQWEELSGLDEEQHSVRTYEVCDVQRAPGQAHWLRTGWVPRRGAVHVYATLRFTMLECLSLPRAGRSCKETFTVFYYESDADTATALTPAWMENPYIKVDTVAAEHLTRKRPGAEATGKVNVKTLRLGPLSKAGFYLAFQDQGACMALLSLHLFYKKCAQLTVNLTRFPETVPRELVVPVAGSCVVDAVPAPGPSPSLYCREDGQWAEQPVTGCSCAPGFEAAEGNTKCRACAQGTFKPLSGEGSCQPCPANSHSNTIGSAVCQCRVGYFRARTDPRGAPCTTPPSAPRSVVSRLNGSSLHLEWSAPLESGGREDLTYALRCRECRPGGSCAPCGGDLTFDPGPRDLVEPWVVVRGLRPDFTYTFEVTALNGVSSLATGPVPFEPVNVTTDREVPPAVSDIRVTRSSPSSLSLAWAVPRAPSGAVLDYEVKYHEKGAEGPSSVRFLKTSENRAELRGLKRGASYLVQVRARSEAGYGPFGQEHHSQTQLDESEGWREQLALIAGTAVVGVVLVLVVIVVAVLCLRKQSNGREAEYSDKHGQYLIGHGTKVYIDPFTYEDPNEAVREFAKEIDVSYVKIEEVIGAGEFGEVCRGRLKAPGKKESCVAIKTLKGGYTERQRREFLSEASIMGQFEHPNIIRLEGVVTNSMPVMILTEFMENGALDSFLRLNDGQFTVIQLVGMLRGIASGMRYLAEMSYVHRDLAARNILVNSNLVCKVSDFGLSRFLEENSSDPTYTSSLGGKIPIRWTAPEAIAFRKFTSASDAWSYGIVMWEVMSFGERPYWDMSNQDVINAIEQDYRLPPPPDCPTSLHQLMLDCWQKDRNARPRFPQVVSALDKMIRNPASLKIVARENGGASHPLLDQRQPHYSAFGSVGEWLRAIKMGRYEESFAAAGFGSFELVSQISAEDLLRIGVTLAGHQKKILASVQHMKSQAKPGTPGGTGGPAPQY
The conditions noted are these: at 1 µM.

Assay [5] addresses T3, Ephrin type-B receptor 4 (Homo sapiens). The conditions noted are these: at 10 µM.
Assay [6] has as its target Receptor tyrosine-protein kinase erbB-4 (Homo sapiens) (UniProt Q15303). The conditions noted are these: at 1 µM.
The target is the same in assay [7]. The conditions noted are these: at 10 µM.
Assay [8] deals with Focal adhesion kinase 1 (Homo sapiens) (UniProt Q05397). The conditions noted are these: at 1 µM.
Assay [9] concerns the target T4, Ephrin type-B receptor 2 (Homo sapiens) (UniProt P29323).
T4 sequence (whole entry): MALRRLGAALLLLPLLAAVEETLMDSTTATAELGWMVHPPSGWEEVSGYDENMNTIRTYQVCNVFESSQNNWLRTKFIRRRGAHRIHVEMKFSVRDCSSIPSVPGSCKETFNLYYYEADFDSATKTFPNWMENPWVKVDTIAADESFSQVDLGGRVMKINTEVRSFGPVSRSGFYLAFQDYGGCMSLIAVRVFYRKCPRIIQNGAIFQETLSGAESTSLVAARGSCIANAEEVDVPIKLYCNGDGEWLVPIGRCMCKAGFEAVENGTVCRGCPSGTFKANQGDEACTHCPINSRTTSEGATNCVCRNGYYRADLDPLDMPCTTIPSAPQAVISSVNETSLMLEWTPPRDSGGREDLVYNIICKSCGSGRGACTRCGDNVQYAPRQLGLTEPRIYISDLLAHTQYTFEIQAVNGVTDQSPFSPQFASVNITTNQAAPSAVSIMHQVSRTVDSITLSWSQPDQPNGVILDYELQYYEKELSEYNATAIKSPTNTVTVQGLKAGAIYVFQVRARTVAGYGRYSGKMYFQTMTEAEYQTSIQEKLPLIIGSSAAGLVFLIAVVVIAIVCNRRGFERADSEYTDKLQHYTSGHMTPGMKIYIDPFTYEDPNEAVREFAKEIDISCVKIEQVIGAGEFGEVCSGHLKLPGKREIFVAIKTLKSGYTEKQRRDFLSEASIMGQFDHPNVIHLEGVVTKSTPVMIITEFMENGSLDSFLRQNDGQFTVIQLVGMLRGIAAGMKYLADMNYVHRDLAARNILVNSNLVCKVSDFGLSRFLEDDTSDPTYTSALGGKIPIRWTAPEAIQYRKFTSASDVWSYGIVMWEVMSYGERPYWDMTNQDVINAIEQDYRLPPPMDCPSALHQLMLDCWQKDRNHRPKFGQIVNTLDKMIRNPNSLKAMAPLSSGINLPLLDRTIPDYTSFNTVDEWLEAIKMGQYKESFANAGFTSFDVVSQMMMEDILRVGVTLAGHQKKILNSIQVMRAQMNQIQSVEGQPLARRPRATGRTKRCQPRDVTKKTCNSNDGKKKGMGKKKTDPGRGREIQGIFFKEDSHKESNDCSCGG
The conditions noted are these: at 1 µM.

Assay [10] addresses T4, Ephrin type-B receptor 2 (Homo sapiens). The conditions noted are these: at 10 µM.

Sequence of Focal adhesion kinase 1 (Homo sapiens) (Q05397 2-1052 limits assumed): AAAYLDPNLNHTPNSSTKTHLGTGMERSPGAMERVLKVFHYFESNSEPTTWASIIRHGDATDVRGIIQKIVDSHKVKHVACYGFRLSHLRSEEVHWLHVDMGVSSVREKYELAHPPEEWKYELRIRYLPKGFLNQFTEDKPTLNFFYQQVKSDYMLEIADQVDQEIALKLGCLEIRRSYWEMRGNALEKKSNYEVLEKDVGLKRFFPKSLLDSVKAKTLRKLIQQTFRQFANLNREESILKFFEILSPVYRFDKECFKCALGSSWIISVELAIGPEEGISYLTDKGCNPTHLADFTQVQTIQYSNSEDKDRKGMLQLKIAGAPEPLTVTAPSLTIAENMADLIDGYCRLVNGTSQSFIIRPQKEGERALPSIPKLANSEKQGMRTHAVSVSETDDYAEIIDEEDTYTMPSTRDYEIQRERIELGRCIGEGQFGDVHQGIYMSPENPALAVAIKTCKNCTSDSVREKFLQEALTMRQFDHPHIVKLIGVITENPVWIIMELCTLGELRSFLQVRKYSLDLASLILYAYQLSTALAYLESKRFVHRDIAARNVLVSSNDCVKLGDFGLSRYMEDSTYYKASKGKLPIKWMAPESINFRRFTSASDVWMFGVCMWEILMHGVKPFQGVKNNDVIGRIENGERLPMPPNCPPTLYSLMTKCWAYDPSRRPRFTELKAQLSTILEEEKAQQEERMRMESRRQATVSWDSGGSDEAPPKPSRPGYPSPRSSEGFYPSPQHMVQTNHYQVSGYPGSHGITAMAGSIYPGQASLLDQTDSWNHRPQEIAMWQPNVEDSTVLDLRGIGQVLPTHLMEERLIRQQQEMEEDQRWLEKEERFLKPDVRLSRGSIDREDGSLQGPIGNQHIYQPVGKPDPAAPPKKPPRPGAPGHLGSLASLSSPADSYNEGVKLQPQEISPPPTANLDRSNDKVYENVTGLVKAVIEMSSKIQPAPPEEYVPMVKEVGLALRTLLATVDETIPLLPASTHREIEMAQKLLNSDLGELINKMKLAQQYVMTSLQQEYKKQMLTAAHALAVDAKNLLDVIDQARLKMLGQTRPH
Sequence of Receptor tyrosine-protein kinase erbB-4 (Homo sapiens) (Q15303 whole entry): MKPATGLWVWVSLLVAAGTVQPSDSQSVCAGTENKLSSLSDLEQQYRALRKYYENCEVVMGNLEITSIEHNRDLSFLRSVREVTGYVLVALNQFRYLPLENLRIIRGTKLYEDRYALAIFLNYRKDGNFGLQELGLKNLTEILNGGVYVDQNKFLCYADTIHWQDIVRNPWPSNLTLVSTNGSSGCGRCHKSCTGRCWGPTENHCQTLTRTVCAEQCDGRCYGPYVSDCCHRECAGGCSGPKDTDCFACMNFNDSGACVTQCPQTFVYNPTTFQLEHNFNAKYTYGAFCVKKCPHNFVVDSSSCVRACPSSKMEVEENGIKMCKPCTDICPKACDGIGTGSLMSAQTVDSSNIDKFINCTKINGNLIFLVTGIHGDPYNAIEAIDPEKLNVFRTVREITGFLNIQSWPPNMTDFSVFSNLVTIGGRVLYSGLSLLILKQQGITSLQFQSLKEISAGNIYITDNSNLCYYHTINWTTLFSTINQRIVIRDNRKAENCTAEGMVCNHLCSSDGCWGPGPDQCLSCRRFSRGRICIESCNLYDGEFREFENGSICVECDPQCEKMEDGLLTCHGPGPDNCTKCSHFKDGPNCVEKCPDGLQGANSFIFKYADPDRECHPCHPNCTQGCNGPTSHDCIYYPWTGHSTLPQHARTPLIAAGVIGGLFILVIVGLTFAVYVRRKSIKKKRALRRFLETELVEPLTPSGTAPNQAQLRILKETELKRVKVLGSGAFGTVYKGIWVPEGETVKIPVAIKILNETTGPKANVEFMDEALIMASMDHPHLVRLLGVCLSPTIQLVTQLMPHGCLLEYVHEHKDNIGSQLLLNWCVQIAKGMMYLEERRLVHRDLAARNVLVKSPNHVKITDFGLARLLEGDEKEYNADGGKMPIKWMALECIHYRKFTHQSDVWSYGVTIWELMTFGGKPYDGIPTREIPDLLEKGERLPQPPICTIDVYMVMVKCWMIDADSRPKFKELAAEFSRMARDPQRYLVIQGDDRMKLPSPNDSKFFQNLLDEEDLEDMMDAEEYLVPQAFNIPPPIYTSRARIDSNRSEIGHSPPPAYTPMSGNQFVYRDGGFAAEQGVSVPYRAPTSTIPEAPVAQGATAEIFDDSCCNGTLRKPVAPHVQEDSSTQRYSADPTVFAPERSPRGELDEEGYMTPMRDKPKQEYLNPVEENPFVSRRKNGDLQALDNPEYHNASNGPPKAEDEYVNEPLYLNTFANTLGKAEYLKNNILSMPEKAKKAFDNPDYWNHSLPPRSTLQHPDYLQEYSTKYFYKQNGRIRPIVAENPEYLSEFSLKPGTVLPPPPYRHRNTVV

On to `CN(C)S(=O)(=O)c1ccc2c(c1)/C(=C/c1cc3c([nH]1)CCCC3)C(=O)N2`, for which the residual activity (as a rule, the signal under treatment as a percentage of the control signal) was 64% in assay [1]; 120% (inactive) in assay [2]; 94% in [3]; 70% in assay [4]; 69% in assay [5]; 88% in assay [6]. Besides, the values for the residual activity in [7] and in assay [8] were 82% and 21%, respectively.

`c1ccc(-c2cnc(Nc3ccc(OCCN4CCCC4)cc3)s2)cc1`: the residual activity in [1] was 65%; in assay [2], 112% (inactive); in [3], 120%; in assay [4], 109%; in assay [5] it was 64%; in assay [7] it was 61%. Further, the residual activity in assay [8] is 132%.

Turning to `NC(=O)Nc1sc(-c2ccc(F)cc2)cc1C(N)=O`, the residual activity in [1] was 0%; in [9], 93%; in assay [10], 19%; in assay [2] it was 117% (inactive); in assay [3] it was 117%; in assay [4], 49%. Besides, the residual activity is 6% in [5], 91% in assay [6], 59% in [7] and 68% in assay [8].

`COc1cc2c(cc1OC)-c1n[nH]c(Nc3cccc(F)c3)c1C2`: the residual activity amounted to 43% in assay [1], 64% in assay [10], 77% in [4] and 35% in assay [5].

Regarding `O=C1Nc2ccc(Cl)cc2/C1=C/c1cc(Cl)c(O)c(Cl)c1`, the residual activity is 86% in [1]; 113% (inactive) in [2]; 115% in assay [3]; 91% in assay [6]; 76% in assay [7]; 115% in assay [8].

`CCCCc1c(-c2ccc(O)cc2)[nH]c2nccnc12`: the residual activity in assay [1] turned out to be 22%; in assay [9], 96%; in assay [10], 82%; in assay [4], 74%; in assay [5], 16%; in [8], 76%.

As for `Nc1ncnc2c1c(-c1ccc(Oc3ccccc3)cc1)cn2C1CCCC1`, the residual activity is 70% in assay [1]; 108% in assay [9]; 101% in assay [10]; 104% (inactive) in [2]; 117% in assay [3]; 99% in assay [4]. Further, the residual activity in assay [5] is 89%; in assay [6], 0%; in [7], -4%; in [8], 116%.

Consider `Nc1nc(Nc2ccc(S(N)(=O)=O)cc2)nn1C(=O)c1c(F)cccc1F`, for which the residual activity in [1] is 14%; in assay [9] it was 103%; in assay [10], 68%; in assay [2], 115% (inactive); in [8], 102%.

For the molecule `COc1cc2nccc(Oc3ccc(NC(=O)Nc4cc(C)on4)c(Cl)c3)c2cc1OC`, the residual activity in assay [1] was -1%; in assay [9], -2%; in [10], -1%; in assay [7], 75%; in assay [8] it was 96%.

For `CCCCc1c(-c2ccc(OC)cc2)[nH]c2nccnc12`, the residual activity was 61% in assay [1]; 101% in assay [9]; 89% in assay [10]; 121% (inactive) in [2]; 109% in assay [3]; 78% in assay [4]. Further, the residual activity in assay [5] worked out at 81%; in [6] it was 120%; in assay [7] it was 102%; in [8], 67%.

On to `COc1cc2ncnc(Nc3cccc(Cl)c3)c2cc1OC`, for which the residual activity in [1] stood at 24%; in assay [3] it was 121%; in assay [4], 45%; in [5] it was 5%; in assay [6], 35%; in assay [7] it was 4%. In addition, in [8], the residual activity came out at 146%.

For `CCN(CC)CCNC(=O)c1c(C)[nH]c(/C=C2\C(=O)Nc3ccc(Cl)cc32)c1C`, the residual activity in [1] is 24%; in assay [2], 129% (inactive); in [3], 130%; in [4], 100%; in assay [5], 35%; in assay [8], 15%.

The values are drawn from ChEMBL document CHEMBL2218924, “A broad activity screen in support of a chemogenomic map for kinase signalling research and drug discovery” (Biochem J, 2013).
